This note sets out measurements from PubChem BioAssay (NCI).

The nature of the test: NCI Yeast Anticancer Drug Screen. Data for the rad18 strain (AID 177). The settings on record: S. cerevisiae rad18 mutant growth inhibition, active compounds read high. As for the experimental part:
Growth inhibition of yeast strains with defined genetic alterations is measured as a screen for potential anti-cancer activity. Selected strains with alterations in DNA damage repair or cell cycle control were exposed to compounds and growth inhibition was measured relative to vehicle treated controls. The strain used in this assay is rad18

Compounds without any hit were thinned out: in the full panel of roughly 79,000, 15% have a hit. Values without a mark were called inactive. The source made the active and inactive calls. Cut-off read from the data, not from the text of the source: active = growth inhibition above about 70%; inactive = the rest.

For the compound `Cn1c(-c2ccc(/C=N\N3CCN(/N=C/c4ccc(-c5c[n+]6ccccc6n5C)cc4)CC3)cc2)c[n+]2ccccc12`, the growth inhibition is, setting by setting: (at 1.2 µM) -23%; (at 3.7 µM) -19%; (at 11.0 µM) -31%; (at 33.0 µM) 47%; (at 100.0 µM) 87% (active).

`COC(=O)/C=C(/CC(=O)OC)C(=O)OC`: the growth inhibition is, setting by setting: (at 1.2 µM) 3%; (at 3.7 µM) 2%; (at 11.0 µM) 1%; (at 33.0 µM) 1%; (at 100.0 µM) -4%.

Consider `Cc1cc(C(C)(C)CC(C)(C)C)ccc1O`, for which the growth inhibition runs as follows: (at 1.2 µM) -13%; (at 3.7 µM) -42%; (at 11.0 µM) 36%; (at 33.0 µM) 98% (active); (at 100.0 µM) 98% (active).

On to `CN(C)c1ccc(N=Nc2ccncc2)cc1`, for which the growth inhibition is, setting by setting: (at 1.2 µM) 6%; (at 3.7 µM) 24%; (at 11.0 µM) 35%; (at 33.0 µM) 19%; (at 100.0 µM) 31%.

Take `c1ccc2c(OCC3CO3)cccc2c1` (stereo not given): the growth inhibition runs as follows: (at 1.2 µM) 18%; (at 3.7 µM) 55%; (at 11.0 µM) 86% (active); (at 33.0 µM) 95% (active); (at 100.0 µM) 98% (active).

Consider `C=C1CCC(O)C/C1=C/C=C1\CCCC2(C)C1CCC2C(C)CCCC(C)C` (stereo not given), for which the growth inhibition was -10% (at 1.2 µM); -6% (at 3.7 µM); -8% (at 11.0 µM); 13% (at 33.0 µM); 34% (at 100.0 µM).

Take `CCCC/C([O-])=C1/C(=O)N(c2ccccc2)N=C1C.CCCC/C([O-])=C1/C(=O)N(c2ccccc2)N=C1C.[Cu+2]`: the growth inhibition by setting is: (at 1.2 µM) -3%; (at 3.7 µM) -4%; (at 11.0 µM) -1%; (at 33.0 µM) -5%; (at 100.0 µM) -3%.

Regarding `O=c1ssc(=Nc2ccccc2)n1-c1ccccc1`, the growth inhibition is, setting by setting: (at 1.2 µM) 4%; (at 3.7 µM) 3%; (at 11.0 µM) -1%; (at 33.0 µM) 13%; (at 100.0 µM) 47%.
